“And” between values parts separate entries of the source, which are not always exact repeats. Equal entries are not always repeated. The campaign covered roughly 5,500 compounds. About 2,000 (36%) were called active. Inconclusive results (about 18%) are left out. Rule as the data show it: active = normalized growth mostly below about 0.91 (no sharp cut-off); inconclusive = no clear call, values can overlap the other calls; inactive = mostly above about 0.92. The list shows a part of the results.
Test: chemical genetic growth profiling, strain panel (AID 1159580);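 also: tested at 20 µM; growth read once vehicle control cultures reached saturation at 30 °C; 1 = growth at the plate median or of vehicle wells; lower values mean less growth of the strain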
Conditions: S. cerevisiae deletion strains, growth OD

Measured: normalized growth

Fc1ccc([C@@H]2CCNC[C@H]2COc2ccc3c(c2)OCO3)cc1
inactive: locus YAL013W, strain DEP1, stronger effect = lower value 1.02 | locus YAL021C, strain ccr4, stronger effect = lower value 1 | locus YAL026C, strain drs2, stronger effect = lower value 0.997 | locus YAL030W, strain snc1, stronger effect = lower value 1.01 | locus YBL061C, strain skt5, stronger effect = lower value 0.991 | locus YBR009C, strain hhf1, stronger effect = lower value 1.01 | locus YBR021W, strain FUR4, stronger effect = lower value 1.01 | locus YBR023C, strain chs3, stronger effect = lower value 1 | locus YBR171W, strain sec66, stronger effect = lower value 0.984 | locus YBR229C, strain ROT2, stronger effect = lower value 1.01 | locus YBR231C, strain swc5, stronger effect = lower value 0.992 | locus YBR279W, strain paf1, stronger effect = lower value 1 | locus YCL011C, strain gbp2, stronger effect = lower value 0.999 | locus YCL016C, strain dcc1, stronger effect = lower value 0.99 | locus YCL029C, strain bik1, stronger effect = lower value 1.02 | locus YCL061C, strain MRC1, stronger effect = lower value 0.998 | locus YCL069W, strain vba3, stronger effect = lower value 1 | locus YCR088W, strain abp1, stronger effect = lower value 1 | locus YDL005C, strain med2, stronger effect = lower value 1.01 | locus YDL035C, strain GPR1, stronger effect = lower value 1.03 | locus YDL040C, strain nat1, stronger effect = lower value 0.992 | locus YDL074C, strain BRE1, stronger effect = lower value 1.01 | locus YDL101C, strain DUN1, stronger effect = lower value 1.01 | locus YDL134C, strain PPH21, stronger effect = lower value 1 | locus YDL185W, strain tfp1, stronger effect = lower value 1.01 | locus YDL192W, strain arf1, stronger effect = lower value 1.01 | locus YDR001C, strain nth1, stronger effect = lower value 0.999 | locus YDR069C, strain doa4, stronger effect = lower value 1.01 | locus YDR101C, strain arx1, stronger effect = lower value 1 | locus YDR137W, strain rgp1, stronger effect = lower value 1.09 | locus YDR150W, strain NUM1, stronger effect = lower value 1 | locus YDR159W, strain sac3, stronger effect = lower value 1.01 | locus YDR162C, strain NBP2, stronger effect = lower value 1 | locus YDR195W, strain ref2 1.02 | locus YDR297W, strain sur2, stronger effect = lower value 0.998 | locus YDR318W, strain mcm21, stronger effect = lower value 1.02 | locus YDR334W, strain swr1, stronger effect = lower value 1.01 | locus YDR335W, strain msn5, stronger effect = lower value 1.01 | locus YDR388W, stronger effect = lower value 1 | locus YDR392W, strain spt3, stronger effect = lower value 1.02 | locus YDR502C, strain sam2, stronger effect = lower value 0.998 | locus YEL003W, strain gim4, stronger effect = lower value 1.01 | locus YEL037C, strain rad23, stronger effect = lower value 1 | locus YEL061C, strain CIN8 (second series), stronger effect = lower value 1 | locus YEL061C, strain CIN8, stronger effect = lower value 1.01 | locus YER015W, strain faa2, stronger effect = lower value 1.01 | locus YER016W, strain bim1, stronger effect = lower value 0.99 | locus YER110C, stronger effect = lower value 1.02 | locus YER111C, strain swi4, stronger effect = lower value 0.984 | locus YER155C, strain BEM2 (second series), stronger effect = lower value 1.01 | locus YER155C, strain BEM2, stronger effect = lower value 1 | locus YER167W, strain BCK2, stronger effect = lower value 1.02 | locus YFR010W, strain ubp6, stronger effect = lower value 1.03 | locus YGL078C, strain dbp3, stronger effect = lower value 0.989 | locus YGL086W, strain mad1, stronger effect = lower value 1.02 | locus YGL167C, strain pmr1, stronger effect = lower value 1 | locus YGL173C, strain kem1, stronger effect = lower value 0.986 | locus YGL227W, strain vid30, stronger effect = lower value 0.987 | locus YGL240W, strain doc1, stronger effect = lower value 0.99 | locus YGL248W, strain PDE1, stronger effect = lower value 1.01 | locus YGL253W, strain hxk2, stronger effect = lower value 0.993 | locus YGR078C, strain PAC10, stronger effect = lower value 1 | locus YGR135W, strain pre9, stronger effect = lower value 0.987 | locus YGR229C, strain SMI1, stronger effect = lower value 1 | locus YGR252W, strain gcn5, stronger effect = lower value 1.05 | locus YHR013C, strain ard1, stronger effect = lower value 0.998 | locus YHR027C, strain rpn1, stronger effect = lower value 1 | locus YHR030C, strain SLT2, stronger effect = lower value 1.01 | locus YHR079C, strain IRE1 (second series), stronger effect = lower value 1 | locus YHR079C, strain IRE1, stronger effect = lower value 1.02 | locus YHR094C, strain hxt1, stronger effect = lower value 0.999 | locus YHR129C, strain ARP1, stronger effect = lower value 1.01 | locus YHR142W, strain chs7, stronger effect = lower value 0.969 | locus YHR200W, strain rpn10, stronger effect = lower value 1.01 | locus YIL066C, strain RNR3, stronger effect = lower value 1.01 | locus YIL073C, strain SPO22, stronger effect = lower value 1.09 | locus YIL125W, strain kgd1, stronger effect = lower value 0.997 | locus YIR030C, strain dcg1, stronger effect = lower value 1 | locus YJL092W, strain hpr5, stronger effect = lower value 0.998 | locus YJL095W, strain BCK1 (second series), stronger effect = lower value 0.995 | locus YJL095W, strain BCK1, stronger effect = lower value 1.02 and 1.01 | locus YJL115W, strain asf1, stronger effect = lower value 1 | locus YJL129C, strain trk1, stronger effect = lower value 0.987 | locus YJL134W, strain LCB3, stronger effect = lower value 1.01 | locus YJL154C, strain vps35, stronger effect = lower value 1.02 | locus YJL164C, strain tpk1, stronger effect = lower value 1.01 | locus YJL166W, strain qcr8, stronger effect = lower value 1.03 | locus YJL168C, strain set2, stronger effect = lower value 1.01 | locus YJL187C, strain SWE1 (second series), stronger effect = lower value 1 | locus YJL187C, strain SWE1, stronger effect = lower value 1.01 | locus YJR043C, strain POL32, stronger effect = lower value 1.04 | locus YJR066W, strain TOR1, stronger effect = lower value 1.02
